This is a sample that favours compounds with a hit; in the whole collection about 4.1% have one here.
DAX1 inh-1 – DAX1 (NR0B1) inhibitors, primary screen, cell-based, HEK293, Gal4-DAX1, luciferase luminescence; Nuclear receptor subfamily 0 group B member 1 (Homo sapiens), P51843; HEK293 Gal4-DAX1 luciferase reporter; inhibition, % at 6.75 µM; 340,000 tested, 0.99% active;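 active means inhibition above the mean over all tested compounds plus 3 SD, cut at about 4.2% in these data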;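 further: inhibition shows as a rise in luminescence from relieved DAX1 repression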
hgDAF-12 ag – H. glycines DAF-12 receptor agonists, primary screen, cell-based, luminescence, HEK293, GAL4 fusion, UAS-luciferase; 370,000 tested, 1.8% active; Nuclear hormone receptor DAF-12 (Heterodera glycines), GAL4 fusion; activation, % at 6.8 µM; HEK293 GAL4-hgDAF12 UAS-luciferase reporter, agonist luminescence; normalized to butyrate control; AID 687014, 2013;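 active means activation above a cutoff set at the mean of all screened compounds plus 3 SD, cut at about 10% in these data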
DAX1 inh-2 – DAX1 (NR0B1) inhibitors on StAR promoter, primary screen, cell-based, luminescence, SF-1 (NR5A1), full-length DAX-1. AID 652010, 2013. inhibition, % at 6.8 µM. 370,000 tested, 1.1% active. HEK293T StAR-luciferase reporter, SF-1/DAX-1 repression relief;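 active means inhibition above the mean over all tested compounds plus 3 SD, cut at about 3.6% in these data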;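 further: higher inhibition means more luminescence from relief of DAX-1 repression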
hcDAF-12 act – H. contortus DAF-12 nuclear receptor activators, primary screen, cell-based, luminescence, HEK293, lit1-tk-luc reporter; 370,000 tested, 1.4% active; activation, % at 6.8 µM; AID 652067, 2013; HEK293 hcDAF-12 lit1-tk-luc reporter; 0% DMSO, 100% Δ7-dafachronic acid;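 active means activation above the mean of all tested compounds plus 3 SD, cut at about 5.5% in these data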
ssDAF12 agonist – S. stercoralis DAF-12 nuclear receptor activators, primary screen, cell-based, luminescence, HEK293, GRIP1 co-expression, lit1-tk-luc; Nuclear hormone receptor DAF-12 (Strongyloides stercoralis); HEK293 ssDAF-12/GRIP1 lit1-tk-luc reporter; % of 3 µM dafachronic acid response; activation, % at 6.8 µM; 370,000 tested, 1% active; AID 652126, 2013;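 active means activation above the mean over all tested compounds plus 3 SD, cut at about 0.9% in these data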
DAX1 inh confirm – DAX1 (NR0B1) inhibitors relieving SF-1 repression, confirmation, cell-based, luminescence, HEK293T, full-length DAX-1, SF-1 activated StAR promoter; HEK293T StAR-promoter luciferase reporter, SF-1/DAX-1 repression; 2,400 tested, 87% active; shares compounds with DAX1 inh-2; inhibition, % at 6.8 µM; AID 652134, 2013;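 active means inhibition above the average of every tested compound plus 3 SD, cut at about 3.8% in these data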
Target sequence (P51843 whole entry, looked up): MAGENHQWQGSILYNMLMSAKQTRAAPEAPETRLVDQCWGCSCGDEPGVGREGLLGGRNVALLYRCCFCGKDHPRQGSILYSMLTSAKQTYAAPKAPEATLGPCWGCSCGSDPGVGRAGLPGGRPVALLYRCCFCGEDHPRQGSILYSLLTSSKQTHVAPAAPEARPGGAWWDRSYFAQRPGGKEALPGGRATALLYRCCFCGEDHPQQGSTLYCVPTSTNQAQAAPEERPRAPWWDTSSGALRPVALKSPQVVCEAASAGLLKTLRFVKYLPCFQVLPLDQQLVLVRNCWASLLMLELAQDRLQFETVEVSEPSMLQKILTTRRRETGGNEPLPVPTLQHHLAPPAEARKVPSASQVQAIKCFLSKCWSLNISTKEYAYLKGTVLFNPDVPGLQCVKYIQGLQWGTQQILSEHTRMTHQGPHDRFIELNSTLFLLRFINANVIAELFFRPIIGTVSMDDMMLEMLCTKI
SF1 mutant ctr – StAR reporter signal changes without DAX1, counter-screen for DAX1 inhibitor project, cell-based, luminescence, AF-2 mutant SF-1, transactivation; shares compounds with DAX1 inh-2; HEK293 StAR-luciferase, SF-1 AF2 mutant; inhibition, % at 6.8 µM; 2,400 tested, 78% active; AID 652136, 2013;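 active means inhibition above the mean of all tested compounds plus 3 SD, cut at about 3% in these data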
LXR ag – LXR agonists, Gal4 luciferase reporter, confirmation, counter-screen for hcDAF-12 agonist project, cell-based, luminescence, HEK293, H. contortus campaign; AID 743027, 2013; 3,400 tested, under 10 active; shares compounds with hcDAF-12 act; HEK293 Gal4-LXR tk-luc reporter, 24 h; normalized: DMSO 0%, positive control 100%; activation, % at 6.8 µM;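 active means mean percent activation of the reporter above a cutoff set as the average over tested compounds plus their standard deviation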
hcDAF12 conf – H. contortus DAF-12 receptor agonists, confirmation, cell-based, luminescence, HEK293, lit1-tk-luc, triplicate; activation, % at 6.8 µM; 3,400 tested, 61% active; HEK293 hcDAF-12 lit1-tk-luc reporter; % of Δ7-dafachronic acid response; shares compounds with hcDAF-12 act;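 active means mean activation across triplicate tests above the threshold derived from the earlier primary screen, cut at about 5.5% in these data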
Hits are given with their value; – = inactive; · = no result given.

SMILES | DAX1 inh-1 | hgDAF-12 ag | DAX1 inh-2 | hcDAF-12 act | ssDAF12 agonist | DAX1 inh confirm | SF1 mutant ctr | LXR ag | hcDAF12 conf
CC(C)c1ccc(NC(=O)COc2nncc3ccccc23)cc1 | – | – | – | – | – | · | · | · | ·
C[C@@H]1CN([C@@H](C)CO)C(=O)CCCn2cc(nn2)CO[C@H]1CN(C)S(C)(=O)=O | · | – | – | – | – | · | · | · | ·
CC1CCN(C(=O)c2ccccc2SCC(=O)NCC2CCCCC2)CC1 | – | – | – | – | – | · | · | · | ·
Cc1cc(NC(=O)c2cccs2)no1 | – | – | – | – | – | · | · | · | ·
N#Cc1ccsc1NC(=O)CSc1nncs1 | – | 16 | 8.4 | 9.4 | – | 11 | 5.2 | – | 11
Cc1cc(C)cc(NC(=O)NCCCN2CCN(c3ccc(F)cc3)CC2)c1 | · | – | – | – | – | · | · | · | ·
COc1ccc2oc(C(=O)NCC3CCCO3)c(C)c2c1 (stereo unspecified) | – | – | 6.5 | 12 | – | 5.1 | – | – | 6.5
O=C(C(=O)N1CCC(CNC(=O)c2ccccc2F)CC1)c1cc2ccccc2o1 | · | – | – | – | – | · | · | · | ·
Cc1cccc(-c2nnc(-c3cccc4ccccc34)o2)c1 | 6.4 | 11.1 | 5.4 | 7.0 | 1.2 | 10.0 | 8.5 | – | 8.7
O=[N+]([O-])c1ccccc1Oc1ccccc1Cl | – | – | – | – | – | · | · | · | ·
COc1ccc(-n2nc3cc(C)c(N)c(Br)c3n2)cc1 | – | 14.0 | 5.2 | 19.8 | 3.2 | 10.5 | 4.8 | – | 17.3
C(=Cc1c[nH]c2ccccc12)c1ccc2ccccc2n1 | – | 18 | 8.1 | 20 | 5.2 | 8.0 | – | – | 12
Cc1ccc(C(=O)NNC(=O)C2CSC3(C)CCC(=O)N23)cc1 (stereo unspecified) | – | – | – | – | – | · | · | · | ·
COc1ccc(C(=O)NCCSc2ccccc2)cc1 | – | 12 | 5.1 | 7.4 | – | 12 | 5.2 | – | 6.5
O=C(Nc1ccncc1)c1cc2ccccc2cc1O | – | 12 | 6.2 | 6.7 | – | 7.3 | 5.8 | – | 6.3
Cc1cc(NC(=O)c2sc3ccccc3c2O)no1 | – | – | 6.5 | 12 | – | 8.1 | 6.2 | – | 7.2
N#CCSc1ccc2nc(-c3ccccc3)cn2n1 | – | – | 7.1 | 7.5 | 1.0 | 5.8 | 4.7 | – | 8.1
c1ccc(-c2cc3nc(NCc4cccs4)ccn3n2)cc1 | · | 12 | 7.8 | 10 | – | 16 | 8.1 | – | 6.6
c1ccc2c(c1)COc1c3cc4c(cc3nn1-2)OCO4 | – | 29.2 | 8.7 | 11.2 | 1.2 | 17.9 | 9.1 | – | 12.7
COc1ccc(/C(N)=N/OC(=O)c2cccs2)cc1 | – | 11.9 | 5.2 | 10.1 | 4.4 | 14.0 | 9.6 | – | –
CCOc1cc(OCC)cc(C(=O)N2CCC[C@H]2C(=O)N2CCC[C@H]2C(=O)NCc2ccccn2)c1 | · | – | – | – | – | · | · | · | ·
COc1ccc(-c2cc(=O)c3c(O)c(OC)c(O)cc3o2)cc1 | – | – | 5.1 | 6.7 | 1.3 | 16 | 8.3 | – | –
C(=Cc1c[nH]c2ccccc12)c1nccc2ccccc12 | – | 23 | 15 | 24 | 4.1 | 14 | 7.1 | – | 18
O=C(C1CCCN(S(=O)(=O)c2cccc3ccccc23)C1)N1CCN(Cc2ccccc2)CC1 (stereo unspecified) | · | – | – | – | – | · | · | · | ·
CC(C)Oc1ccc(C(=O)NC2=NCCS2)cc1 | – | 22 | 9.9 | 7.5 | – | 14 | 8.1 | – | –
SMILES | DAX1 inh-1 | hgDAF-12 ag | DAX1 inh-2 | hcDAF-12 act | ssDAF12 agonist | DAX1 inh confirm | SF1 mutant ctr | LXR ag | hcDAF12 conf
Cc1ccc(/C=N/Nc2nc3ccccc3s2)o1 | – | 12.8 | 6.2 | 21.3 | 2.8 | 15.8 | 9.1 | – | 20.5
COc1ccc(-c2cc(=O)c3ccccc3s2)cc1 | – | 21.7 | 6.9 | 15.6 | 0.9 | 16.8 | 11.1 | – | 10.2
CCCC[C@@H](CCCc1ccc(F)cc1)CCC(=O)N(c1ccccc1)c1ccccc1 | · | – | – | – | – | · | · | · | ·
O=C(NC1CCCCC1)c1cccc(OCc2ccccc2)c1 | – | – | – | – | – | · | · | · | ·
COC(=O)[C@]12C[C@H](CC(=O)NCCC(C)C)C(=O)N(CCC3=CCCCC3)C1=C[C@H](COCc1ccccc1)O[C@@H]2C | · | – | – | – | – | · | · | · | ·
C[C@H]1CN([C@@H](C)CO)C(=O)CCCn2nncc2CO[C@@H]1CN(C)Cc1ccc2cccnc2c1 | · | – | – | – | – | · | · | · | ·
CC(=O)c1ccc(-c2cccc([C@H]3[C@@H]4C=CC[C@@H](C)[C@@H]4C(=O)N3Cc3ccccc3)c2)cc1 | – | – | – | – | – | · | · | · | ·
Clc1ccc(-c2nc3n(n2)Cc2ccccc2-3)cc1 | – | 17 | 5.1 | 17 | 3.5 | 13 | 5.5 | – | 24
Cc1ccnc(NC(=O)Cc2ccc(-c3ccccc3)cc2)c1 | – | 34 | 15 | 9.9 | 1.3 | 21 | – | – | 9.6
CC(C)[C@H](NS(=O)(=O)c1ccc(F)cc1F)C(=O)N1CCC[C@H]1C(=O)NCc1ccccc1 | · | – | – | – | – | · | · | · | ·
COc1ccc(C(=O)N=c2sc3ccccc3n2C)cc1 | 4.7 | 16 | 5.8 | 13 | 2.8 | 11 | 7.0 | – | 19
CC(C)C(=O)Nc1cccc(C(=O)Nc2nnc(C(C)C)s2)c1 | – | – | – | – | – | · | · | · | ·

High-throughput results: PubChem BioAssay, The Scripps Research Institute Molecular Screening Center
